Data on 21 compounds can be found in PubChem BioAssay (NCI).

This is part of a sample that, as a whole, favours compounds with a hit. Of some 79,000 tested, about 15% had one in any assay. Values without a mark were called inactive. Active and inactive are the calls of the source. No stated cut-off is given here; in the data, active means growth inhibition above about 70%; inactive means the rest.

Assay [1] is described as follows: NCI Yeast Anticancer Drug Screen. Data for the rad50 strain (AID 155).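 Further: 0% = growth of vehicle-only cultures of the same strain.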 The note with it: S. cerevisiae rad50 strain growth inhibition; at 50.0 µM; stronger effect = higher value. Summed up: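 A DNA repair-deficient yeast mutant serves as the test organism; compound-induced growth inhibition is calculated against vehicle-treated cells.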
Assay [2] in a line: NCI Yeast Anticancer Drug Screen. Data for the mec2-1 strain (AID 157). The note with it: S. cerevisiae mec2-1 strain, at 50.0 µM, stronger effect = higher value. Summed up: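 Using mec2-1 yeast: add compound, measure growth, express inhibition versus vehicle-treated cultures.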
Assay [3] is described as follows: NCI Yeast Anticancer Drug Screen. Data for the sgs1 mgt1 strain (AID 161).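 Further: 0% = growth of cultures given vehicle only.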 The note with it: S. cerevisiae sgs1 mgt1 strain, at 50.0 µM, stronger effect = higher value. In short, it runs like this: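 Growth of a repair-deficient yeast mutant was monitored after compound treatment and expressed as inhibition relative to vehicle-treated cultures.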
The nature of assay [4]: NCI Yeast Anticancer Drug Screen. Data for the cln2 rad14 strain (AID 165).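 Further: 0% = growth equal to vehicle treated cultures.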 The note with it: S. cerevisiae cln2 rad14 strain, at 50.0 µM, stronger effect = higher value. Summed up:
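Yeast strain cln2 rad14, bearing defects in cell cycle control and DNA repair, serves as the test system; values reflect growth inhibition compared with vehicle.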

Assay [5] is described as follows: NCI Yeast Anticancer Drug Screen. Data for the bub3 strain (AID 167). The note with it: S. cerevisiae bub3 mutant strain, at 50.0 µM, stronger effect = higher value. Summed up: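 Inhibition values come from growth of compound-treated mutant yeast normalised to vehicle-treated controls.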
A short description of assay [6]: NCI Yeast Anticancer Drug Screen. Data for the mlh1 rad18 strain (AID 175). The note with it: S. cerevisiae mlh1 rad18 strain growth inhibition; at 50.0 µM; stronger effect = higher value. Summed up: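 Steps: expose repair-defective yeast to compound; measure growth; express inhibition against vehicle-treated controls.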

As to `COc1ccc(/C=N/Nc2nc3ccccc3c(=O)n2-c2ccccc2)c(OCc2ccccc2)c1`, the growth inhibition in assay [1] was 4.7%; in assay [2], 5.2%; in assay [3], 5.5%; in assay [4] it was -0.1%; in assay [5], 9%; in assay [6] it was 9.85%.
In the case of `C=Cc1nnnn1C`, the growth inhibition is 7.45% in assay [1]; 16.2% in assay [2]; -5.85% in assay [3]; 10.3% in assay [4]; 10.4% in assay [5]; 10.8% in assay [6].
Turning to `Nc1nc2nsnc2nc1N`, the growth inhibition is 1.9% in assay [1]; 12.3% in assay [2]; 13.6% in assay [3]; -57.9% in assay [4]; 1.2% in assay [5]; 23.9% in assay [6].
For the compound `COC(=O)C(CCC1(C)OCCO1)=[N+]=[N-]`, the growth inhibition was -7.05% in assay [1]; 0.95% in assay [2]; -15.1% in assay [3]; 2.85% in assay [4]; -19.1% in assay [5]; -16% in assay [6].
Regarding `CCC(CC)(C[NH-])C[NH-].[Cl][Pt+2][Cl]`, the growth inhibition is 10% in assay [1]; 41.7% in assay [2]; 10% in assay [3]; 16.2% in assay [4]; 18.2% in assay [5]; -7.95% in assay [6].
`O=C(Cn1ccccc1=O)c1ccc(F)cc1`: the growth inhibition in assay [1] is 9.65%; in assay [2], -0.15%; in assay [3] it was 0%; in assay [4], -18.6%; in assay [5], 1.7%; in assay [6], -8.25%.
Take `COc1ccccc1C(O)(c1ccccc1OC)C1(O)CCN(C)CC1`: the growth inhibition in assay [1] is -10.8%; in assay [2] it was -10.9%; in assay [3], -4.8%; in assay [4] it was -4.45%; in assay [5] it was -5.3%; in assay [6], -10.4%.
For `CNC(=S)SC1=NS(=O)(=O)c2ccccc2N1`, the growth inhibition in assay [1] is -9.1%; in assay [2], -5.05%; in assay [3], -2.75%; in assay [4], 12.4%; in assay [5], -9.75%; in assay [6] it was 23.4%.
As to `O=C(O)COc1ccc(C2CCCCC2)cc1`, the growth inhibition is 5.1% in assay [1]; 3.3% in assay [2]; -7.65% in assay [3]; 21.8% in assay [4]; -4.9% in assay [5]; -1.95% in assay [6].
Take `C/C(=N\N)c1ccc(Cl)cc1O`: the growth inhibition was 7.45% in assay [1]; -34.2% in assay [2]; 7.2% in assay [3]; 4.25% in assay [4]; 3.5% in assay [5]; 16% in assay [6].
Take `Nc1nc(N)c2ncn(-c3ccc(Cl)cc3)c2n1`: the growth inhibition in assay [1] was -0.7%; in assay [2] it was 14.2%; in assay [3], 9.8%; in assay [4], -21.4%; in assay [5], -0.85%; in assay [6], 8.4%.
As to `O=C(O)c1cccc(F)n1`, the growth inhibition is -0.45% in assay [1]; 2.05% in assay [2]; -1.8% in assay [3]; 3.1% in assay [4]; -0.65% in assay [5]; -1.85% in assay [6].
For the compound `CSc1nc(NC2OCC(O)C(O)C2O)c(C(C)=O)c(=O)n1C` (stereo unspecified), the growth inhibition in assay [1] was 3.7%; in assay [2], -7.35%; in assay [3], 8.2%; in assay [4], -1.95%; in assay [5], -33.4%; in assay [6], 4.4%.
For `Cc1ccc(S(=O)(=O)N(CCO)CC(C)O)cc1` (stereo unspecified), the growth inhibition is -15.9% in assay [1]; -24.1% in assay [2]; -23.2% in assay [3]; -13% in assay [4]; -24.1% in assay [5]; -26.8% in assay [6].
Turning to `Cc1ccc(N=Nc2c(O)c3ccccc3[nH]c2=O)c(S(=O)(=O)N(C)C)c1`, the growth inhibition in assay [1] is 29.7%; in assay [2] it was -24.2%; in assay [3] it was -24.9%; in assay [4], 29.6%; in assay [5], -27.2%; in assay [6], -17.5%.
`CN(C)c1nc(N(C)C)c2cnn(C)c2n1`: the growth inhibition in assay [1] was 21.7%; in assay [2], 3.7%; in assay [3], 20.9%; in assay [4] it was -15.8%; in assay [5] it was -2.7%; in assay [6] it was -29.8%.
Consider `Nc1ccc2c(c1)-c1ccccc1C2O` (stereo unspecified), for which the growth inhibition in assay [1] was -1.2%; in assay [2], -19.1%; in assay [3], -37.8%; in assay [4], -60.9%; in assay [5], -17.1%; in assay [6], -16.4%.
Turning to `CCOC(=O)C1C=CC(C)N(C(=O)OCC)N1C(=O)OCC` (stereo unspecified), the growth inhibition in assay [1] is 0.35%; in assay [2] it was 2.45%; in assay [3], 7.5%; in assay [4], -2.3%; in assay [5] it was 49.9%; in assay [6], -13.7%.
For the compound `CC1=[N+]([O-])c2ccccc2C(=O)C1=O`, the growth inhibition in assay [1] is 35.3%; in assay [2], 12.3%; in assay [3], 35.3%; in assay [4], 33.6%; in assay [5], 41.1%; in assay [6] it was 27.1%.
Take `CCOc1ccccc1NC(=O)Nc1cccc2ccccc12`: the growth inhibition in assay [1] was -3.5%; in assay [2] it was 3.75%; in assay [3], 3.65%; in assay [4], -22.3%; in assay [5] it was -6.8%; in assay [6], -15.4%.
For `CC(=O)OCCOCCN1CCN(c2c(O)c3c(c(O)c2Cl)C(=O)C=CC3=O)CC1`, the growth inhibition in assay [1] is 79.7% (active); in assay [2], 88.2% (active); in assay [3], 90.8% (active); in assay [4], 87.1% (active); in assay [5], 89.3% (active); in assay [6], 89.8% (active).
